Data taken from PubChem BioAssay (NCI).
This is part of a sample that, as a whole, favours compounds with a hit. Of some 83,000 tested, about 20% had one in any assay.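 The endpoint reported here, percent growth, reads 100 for growth as untreated, 0 for no net growth and -100 for all cells dead.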 The source made the active and inactive calls. How the source made its calls: active means growth percent below 10; inactive means the rest.

Assays:
Assay in all cases: NCI-60 one-dose screen, 48 h (100 = growth as untreated, 0 = no growth, -100 = all killed)
Conditions in all cases: 10 µM unless noted
[1] = system: DU-145 prostate
[2] = system: K-562 leukemia
[3] = system: MALME-3M melanoma
[4] = system: MDA-MB-231 breast
[5] = system: RXF 393 renal
[6] = system: SF-268 CNS
[7] = system: SF-295 CNS
[8] = system: SF-539 CNS
[9] = system: UACC-257 melanoma
[10] = system: M14 melanoma
[11] = system: HCT-15 colon
[12] = system: HT29 colon
[13] = system: SNB-75 CNS
[14] = system: SNB-19 CNS
[15] = system: U251 CNS
[16] = system: PC-3 prostate
[17] = system: SK-MEL-5 melanoma
[18] = system: UACC-62 melanoma
[19] = system: LOX IMVI melanoma
[20] = system: SK-MEL-28 melanoma

Measured: growth

COC(=O)[C@]12CC[C@@H](C)[C@H](C)[C@@H]1C1=CC[C@@H]3[C@@]4(C)C(C=O)=C[C@@](C)(CO)[C@@H]4[C@H](O)C[C@@]3(C)[C@]1(C)CC2
active: [1] -30% | [2] 6.68% | [3] -70.7% | [4] -47.6% | [5] -82% | [6] -0.0873% | [7] -15.6% | [8] -44% | [9] -48.4% | [10] -51.5% | [11] -68.1% | [12] -37.7% | [13] 3.2% | [15] -19% | [16] -0.105% | [17] -85.7% | [18] -34.5% | [19] -97.9% | [20] -34.5%
inactive: [14] 24.4%

C=CCn1c(C)nc2cc(Nc3nc(N4CCCC4)nc4ccccc34)ccc21
active: [2] 1.94% | [12] 5.63% | [19] 2.4%
inactive: [1] 73.8% | [3] 122% | [4] 42% | [5] 52.4% | [6] 86.9% | [7] 83.7% | [8] 90.1% | [9] 115% | [10] 89.7% | [11] 79.4% | [13] 83.6% | [14] 107% | [15] 96.6% | [16] 98.7% | [17] 62.4% | [18] 113% | [20] 80.1%

Cc1cc(NCc2cc(Nc3ccnc4cc(Cl)ccc34)ccc2F)nc(N2CCN(c3ccccc3)CC2)n1
active: [2] -0.109% | [19] -84.6%
inactive: [1] 72.5% | [3] 84.4% | [4] 17.2% | [5] 47.4% | [6] 65.3% | [7] 27.3% | [8] 61.9% | [9] 73.7% | [10] 43.4% | [11] 15.6% | [12] 13.6% | [13] 57.7% | [14] 76.5% | [15] 10.5% | [16] 42.7% | [17] 53.3% | [18] 70.6% | [20] 69.7%

Cc1cc(C(=O)c2ccccc2)c(C)c2c1[nH]c1ccc(Cl)cc12
inactive: [2] 11.9% | [3] 33.7% | [4] 30.6% | [5] 18.9% | [6] 22.8% | [9] 66.1% | [10] 19.6% | [14] 52.3% | [15] 20.8% | [16] 23.8% | [18] 54.9% | [19] 10.2% | [20] 59.1%
active: [1] 1.86% | [7] 6.92% | [8] -14.9% | [11] 7.78% | [12] 5.31% | [13] -10.1% | [17] 2.39%

CCOc1ccccc1-n1c(CN2CCN(C(=O)COc3ccc(CNCCCCCCN4C5CCCC4CC(OC(=O)Nc4cc(C)ccc4OC)C5)cc3)CC2)nc2ccccc2c1=O (stereo not given)
active: [1] -98.5% | [2] -56.9% | [3] -84.9% | [4] -91.1% | [5] -76.8% | [6] -77.1% | [7] -92.6% | [8] -92.8% | [9] -95.6% | [10] -77.6% | [11] -84.4% | [12] -85.6% | [13] -99.2% | [14] -89.9% | [15] -99.2% | [16] -85.6% | [17] -96.5% | [18] -89.3% | [19] -92% | [20] -93%

Cc1ccc(N(C(=O)CCc2c[nH]c3ccccc23)[C@H](C(=O)Nc2ccc(Cl)cc2)c2cccc([N+](=O)[O-])c2)cc1
inactive: [1] 81.6% | [2] 37.8% | [3] 99% | [4] 75.4% | [5] 95.7% | [6] 70.7% | [7] 105% | [8] 89.7% | [9] 90.1% | [10] 78.4% | [11] 70.7% | [12] 86.5% | [13] 84.1% | [14] 92.2% | [15] 78% | [16] 62.2% | [17] 75.9% | [18] 33.7% | [19] 45.1% | [20] 114%

CC(C)(C)C(CCc1ccc(Cl)cc1)N1CCN(C2CCCCC2)CC1 (stereo not given)
inactive: [1] 25.3% | [3] 83.4% | [4] 12.3% | [5] 83.2% | [6] 43.8% | [7] 72.6% | [8] 81.2% | [9] 51.4% | [10] 31.9% | [11] 38.1% | [12] 12.6% | [13] 77.7% | [14] 70.6% | [15] 38.1% | [16] 27.7% | [17] 46.4% | [18] 46.8% | [20] 83.1%
active: [2] 9.18% | [19] -20.3%

O=C(NCCCNc1cc(-c2cn(-c3ccccc3)nc2-c2cccc(O)c2)ccn1)c1cccc(O)c1
inactive: [1] 78.3% | [3] 64.2% | [4] 43.5% | [5] 77.3% | [6] 63.8% | [7] 83.3% | [8] 69.5% | [9] 58.4% | [10] 52.8% | [11] 79.5% | [12] 87% | [13] 59.8% | [14] 79.7% | [15] 42.3% | [16] 39.4% | [17] 43.7% | [18] 42% | [19] 54.1% | [20] 77.6%
active: [2] 7.59%

N#CC1=C(NC=O)Oc2c(ccc3ccccc23)C1c1ccccc1 (stereo not given)
inactive: [1] 41.3% | [2] 15.1% | [3] 66.8% | [4] 31.9% | [5] 25.5% | [6] 41.3% | [7] 29.3% | [9] 41.5% | [10] 10.2% | [11] 30.3% | [12] 94% | [14] 30.8% | [15] 21.6% | [16] 18.3% | [18] 30.9% | [19] 34.1% | [20] 60.2%
active: [8] 8.89% | [13] 2.51% | [17] -33.1%

C=CCOC1=CC(=O)c2ccccc2C1=O
inactive: [1] 59.9% | [2] 26.8% | [3] 69% | [4] 77.3% | [5] 111% | [6] 82% | [7] 98.1% | [8] 116% | [9] 55.8% | [10] 79.5% | [11] 94.9% | [12] 80.5% | [13] 48% | [14] 104% | [15] 86.7% | [16] 85.9% | [17] 27.3% | [18] 57% | [20] 87%
active: [19] 3.82%

O=C(Nc1cccc(Oc2nnc(Cl)c3ccccc23)c1)Nc1ccc(Cl)c(C(F)(F)F)c1
active: [1] -5.14% | [2] -8.66% | [3] -49.9% | [4] -57.3% | [5] -62.3% | [6] -32.2% | [7] -56.3% | [8] -73.4% | [9] -68.4% | [10] -62.8% | [11] -64% | [12] -75.9% | [13] -59.3% | [14] -5.9% | [15] -75.4% | [16] -38.1% | [17] -98.8% | [18] -82.5% | [19] -93.2% | [20] -62.5%

O=C(/C=C/c1c(Cl)nc2sccn12)c1ccc(F)c(F)c1
inactive: [1] 96.1% | [2] 48.1% | [3] 113% | [4] 81.8% | [5] 69.7% | [6] 81.4% | [7] 91.9% | [8] 96.5% | [9] 73.9% | [10] 87.2% | [11] 90.4% | [12] 87% | [13] 60.4% | [14] 87.9% | [15] 90.7% | [16] 78.8% | [17] 66.4% | [18] 68.7% | [19] 92% | [20] 96%

COc1cc2c(cc1-c1c(C)noc1C)ncc1nc(C3CCC(F)(F)CC3)n(C3CCC(OC(F)F)CC3)c12 (stereo not given)
inactive: [1] 73.3% | [2] 41.5% | [3] 48.2% | [4] 37.8% | [5] 75.5% | [6] 72.7% | [7] 68.1% | [8] 61.8% | [9] 38.8% | [10] 55.1% | [11] 36.1% | [12] 31.6% | [13] 15.1% | [14] 67.2% | [15] 77.7% | [16] 41.8% | [17] 43.7% | [18] 32% | [19] 35.2% | [20] 66.6%

CC1(C)CC(=O)CC2(C1)N=C(N)Nc1nc3ccccc3n12 (stereo not given)
inactive: [1] 115% | [2] 103% | [3] 104% | [4] 96.5% | [5] 104% | [6] 107% | [7] 108% | [8] 105% | [9] 106% | [10] 110% | [11] 98.2% | [12] 91.6% | [13] 82.3% | [14] 99.2% | [15] 104% | [16] 95.7% | [17] 97.4% | [18] 95.9% | [19] 94.9% | [20] 101%

COc1cc(C2CC(=O)Nc3c2c(C)nn3-c2nc3ccccc3[nH]2)c(OC)c2c1OCO2 (stereo not given)
inactive: [1] 88.5% | [2] 17.2% | [3] 73.9% | [4] 73.4% | [5] 73.2% | [6] 71% | [7] 36.9% | [8] 78.4% | [9] 85.5% | [10] 52.1% | [11] 40.2% | [12] 95% | [13] 31.1% | [14] 71.4% | [15] 67.8% | [16] 71.3% | [17] 56.9% | [18] 55.5% | [19] 82.1% | [20] 75.8%

CCCCCCCCCCN(CCCCCCCCCC)CC(=O)c1ccc2cc(Br)c3ccccc3c2c1
inactive: [1] 71.7% | [4] 67.1% | [5] 95.5% | [6] 81% | [7] 91.8% | [8] 89% | [9] 87% | [11] 64.9% | [13] 68.7% | [14] 88% | [17] 93.6% | [18] 93.9% | [19] 21.6% | [20] 113%
active: [2] -46.6% | [3] -78.2% | [10] -11.7% | [12] 3.77% | [15] -9.35% | [16] -71.7%
